Drawing on PubChem BioAssay (NCI), this text covers growth for 9 compounds.

The structures appear in SMILES notation. The panel holds about 83,000 compounds, 20% with a hit somewhere; the sample as a whole holds those more often.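 How to read the values: 0–100, growth inhibition (40 = 60% inhibited); 0, no net growth; -100 to 0, cell death (-40 = 40% of starting cells died; -100 = all dead).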 Unmarked numbers belong to inactive results. Activity calls are given as the source filed them. How the source made its calls: active means growth percent below 10; inactive means the rest.

What all share (assay): NCI-60 one-dose screen, 48 h (100 = growth as untreated, 0 = no growth, -100 = all killed)
One assay has as its system NCI-H23 lung. Particulars: 10 µM unless noted.
The next assay concerns NCI-H226 lung. The settings on record: 10 µM unless noted.
Another assay has as its system NCI-H322M lung. The settings on record: 10 µM unless noted.
A further assay relates to HOP-62 NSCLC. The settings on record: 10 µM unless noted.
Another assay has as its system NCI-H460 lung. The settings on record: 10 µM unless noted.
The subject of another assay is HOP-92 NSCLC. The settings on record: 10 µM.
In another assay the test system is NCI-H522 lung. The settings on record: 10 µM unless noted.
The test system of another assay is A549/ATCC NSCLC. Particulars: 10 µM unless noted.
The subject of another assay is 786-0 renal. The settings on record: 10 µM unless noted.
The subject of another assay is COLO 205 colon. The settings on record: 10 µM unless noted.
For the next assay, the system named is DU-145 prostate. Particulars: 10 µM unless noted.
The test system of another assay is K-562 leukemia. Particulars: 10 µM unless noted.
In the next assay the test system is MALME-3M melanoma. The settings on record: 10 µM unless noted.
The next assay relates to MDA-MB-231 breast. The settings on record: 10 µM unless noted.
Another assay concerns SF-268 CNS. Particulars: 10 µM unless noted.
In the next assay the test system is SF-295 CNS. Particulars: 10 µM unless noted.
The subject of a further assay is SF-539 CNS. The settings on record: 10 µM unless noted.
In the next assay the test system is UACC-257 melanoma. The settings on record: 10 µM unless noted.

For the compound `COc1cc2oc(-c3cccc(NC(=O)c4cc(N)ccc4Cl)c3)cc(=O)c2c(OC)c1OC`, the growth in the assay with NCI-H23 lung is 102%; in the assay on NCI-H226 lung it was 97.1%; in the assay on NCI-H322M lung it was 105%; in the assay with HOP-62 NSCLC, 111%; in the assay with NCI-H460 lung, 104%; with HOP-92 NSCLC, 51.9%. Besides, the growth in the assay on NCI-H522 lung is 101%; in the assay with A549/ATCC NSCLC, 103%; in the assay with 786-0 renal, 85.2%; with COLO 205 colon it was 117%; in the assay with DU-145 prostate it was 99.7%; with K-562 leukemia it was 83.7%. The growth in the assay with MALME-3M melanoma was 100%; in the assay with MDA-MB-231 breast it was 87.8%; with SF-268 CNS it was 98.2%; with SF-295 CNS, 91.4%; in the assay with SF-539 CNS, 94.8%; in the assay with UACC-257 melanoma, 127%.

As to `O=C1[C@H]2Cc3c([nH]c4ccccc34)[C@@H](c3c(Cl)cccc3Cl)N2C(=O)CN1C1CCN(CC2CCCCC2)CC1`, the growth in the assay with NCI-H23 lung was 94.5%; in the assay with NCI-H226 lung, 86.1%; in the assay with NCI-H322M lung, 94.7%; in the assay on HOP-62 NSCLC, 93.3%; in the assay on NCI-H460 lung, 63.6%; with HOP-92 NSCLC it was 54.9%. The growth with NCI-H522 lung was 101%; in the assay with A549/ATCC NSCLC it was 94.3%; with 786-0 renal it was 83.2%; with COLO 205 colon it was 105%; in the assay on DU-145 prostate, 48.9%; in the assay on K-562 leukemia, 9.76% (active). The growth in the assay on MALME-3M melanoma is 85.5%; in the assay on MDA-MB-231 breast, 75%; in the assay on SF-268 CNS, 84.4%; with SF-295 CNS it was 105%; in the assay on SF-539 CNS, 95.4%; in the assay with UACC-257 melanoma it was 110%.

Take `O=C(O)c1ccc(-n2cc(CNc3cc(F)c(F)c(F)c3)c(-c3cccc(F)c3)n2)cc1`: the growth with NCI-H23 lung is 84.9%; in the assay with NCI-H226 lung, 93.9%; with NCI-H322M lung, 97.2%; in the assay on HOP-62 NSCLC it was 114%; in the assay with NCI-H460 lung it was 98.8%; in the assay on HOP-92 NSCLC, 104%. For the same compound, the growth in the assay with NCI-H522 lung was 91.5%; in the assay on A549/ATCC NSCLC it was 77.2%; in the assay on 786-0 renal, 112%; in the assay with COLO 205 colon, 126%; in the assay with DU-145 prostate it was 101%; with K-562 leukemia it was 84.3%. In addition, the growth is 67.2% in the assay with MALME-3M melanoma; 94.4% in the assay with MDA-MB-231 breast; 106% in the assay with SF-268 CNS; 37.1% with SF-295 CNS; 97.1% with SF-539 CNS; 95.1% with UACC-257 melanoma.

Turning to `CCCCCc1ccc(S(=O)(=O)Nc2cccc(-c3csc(NC(=O)CCCCCN4CCN(C)CC4)n3)c2)cc1`, the growth is 75.7% with NCI-H23 lung; 88.2% with NCI-H226 lung; 84.1% in the assay with NCI-H322M lung; 79.4% in the assay on HOP-62 NSCLC; -29.6% (active) in the assay on NCI-H460 lung; 29.8% in the assay on HOP-92 NSCLC. Further, the growth with NCI-H522 lung was 64.3%; with A549/ATCC NSCLC it was 54.4%; in the assay on 786-0 renal, 44.4%; in the assay on COLO 205 colon it was -34.3% (active); in the assay with DU-145 prostate, 63.5%; with K-562 leukemia it was -35.7% (active). For the same compound, the growth in the assay with MALME-3M melanoma is -67.4% (active); in the assay with MDA-MB-231 breast it was 42.9%; in the assay on SF-268 CNS, 67.5%; in the assay on SF-295 CNS, 85.8%; in the assay with SF-539 CNS it was 63%; in the assay with UACC-257 melanoma, 0.162% (active).

Take `CS(=O)(=O)Nc1cc(-c2ccc3ncc(C#N)c(N[C@H](CO)c4ccccc4)c3c2)cnc1Cl`: the growth with NCI-H23 lung was 45.2%; in the assay on NCI-H226 lung it was 56.2%; with NCI-H322M lung, 78.3%; with HOP-62 NSCLC, 46.8%; with NCI-H460 lung, 74.3%; with HOP-92 NSCLC it was -2.14% (active). The growth in the assay on NCI-H522 lung is 25.7%; in the assay with A549/ATCC NSCLC, 83.5%; in the assay on 786-0 renal it was 54.8%; in the assay on COLO 205 colon, 57%; with DU-145 prostate, 62.4%; in the assay on K-562 leukemia, 41.4%. Further, the growth in the assay on MALME-3M melanoma was 29.8%; with MDA-MB-231 breast, 43%; in the assay with SF-268 CNS, 28.4%; with SF-295 CNS, 57%; with SF-539 CNS, 43.7%; with UACC-257 melanoma it was 59.7%.

For the compound `CC/C(=C/c1cc(OC)ccc1O)c1ccc2cc(OC)ccc2[o+]1`, the growth with NCI-H23 lung is 64.2%; in the assay with NCI-H226 lung it was 78%; in the assay with NCI-H322M lung, 84.2%; in the assay on HOP-62 NSCLC, 69.8%; in the assay with NCI-H460 lung, 33.6%; in the assay on HOP-92 NSCLC, 71%. Moreover, the growth with NCI-H522 lung is 24.2%; in the assay with A549/ATCC NSCLC, 58.3%; with 786-0 renal it was 65.9%; in the assay on COLO 205 colon, 56.1%; in the assay with DU-145 prostate, 68.6%; in the assay with K-562 leukemia, 20.3%. Moreover, the growth with MALME-3M melanoma was 53.1%; in the assay on MDA-MB-231 breast, 66.2%; with SF-268 CNS it was 61.6%; in the assay on SF-295 CNS, 52.2%; in the assay with SF-539 CNS, 52.7%; with UACC-257 melanoma it was 65.6%.

In the case of `NC(N)=Nc1ccc(Oc2ccc(Nc3ccc(Cl)c(C(F)(F)F)c3)cc2)cc1`, the growth with NCI-H23 lung is 11.8%; in the assay with NCI-H226 lung it was 48.9%; with NCI-H322M lung it was 68.5%; in the assay on HOP-62 NSCLC, 76.4%; in the assay with NCI-H460 lung it was -0.702% (active); in the assay on HOP-92 NSCLC, 34.1%. In addition, the growth was 18.2% with NCI-H522 lung; 31.1% with A549/ATCC NSCLC; 34.6% in the assay on 786-0 renal; 20% in the assay on COLO 205 colon; 39% with DU-145 prostate; 7.03% (active) with K-562 leukemia. In addition, the growth in the assay with MALME-3M melanoma is 61.7%; in the assay with MDA-MB-231 breast, 28.4%; in the assay on SF-268 CNS it was 39%; with SF-295 CNS it was 22.3%; with SF-539 CNS it was 25.5%; with UACC-257 melanoma, 68.3%.

Consider `COc1cc(Cn2cc3c(c2)-c2onc(CN4CCOCC4)c2CC3)cc(OC)c1OC`, for which the growth is 94.6% in the assay with NCI-H23 lung; 87.1% in the assay with NCI-H226 lung; 100% in the assay on NCI-H322M lung; 95.6% in the assay with HOP-62 NSCLC; 111% with NCI-H460 lung; 89.7% with HOP-92 NSCLC. For the same compound, the growth was 86% in the assay with NCI-H522 lung; 101% in the assay on A549/ATCC NSCLC; 100% in the assay with 786-0 renal; 114% with COLO 205 colon; 113% in the assay on DU-145 prostate; 72.5% in the assay on K-562 leukemia. The growth is 91.8% in the assay on MALME-3M melanoma; 82.6% in the assay on MDA-MB-231 breast; 99.7% in the assay on SF-268 CNS; 93% with SF-295 CNS; 99.2% with SF-539 CNS; 101% in the assay with UACC-257 melanoma.

With `C=CCn1c(SCC(=O)Nc2ccc(C(=O)/C=C/c3ccc(Cl)cc3)cc2)nnc1-c1c[nH]c2ccccc12`, the growth in the assay on NCI-H23 lung was 77.8%; in the assay on NCI-H226 lung, 68%; in the assay on NCI-H322M lung, 88%; with HOP-62 NSCLC it was 88.8%; with NCI-H460 lung, 95.1%; in the assay on HOP-92 NSCLC, 79.9%. The growth with NCI-H522 lung is 73.4%; with A549/ATCC NSCLC, 64.8%; in the assay on 786-0 renal it was 106%; in the assay with COLO 205 colon it was 107%; in the assay with DU-145 prostate, 90.6%; with K-562 leukemia, 50.7%. Also, the growth in the assay with MALME-3M melanoma is 83%; in the assay on MDA-MB-231 breast, 81.5%; in the assay with SF-268 CNS, 64%; in the assay with SF-295 CNS, 46%; with SF-539 CNS, 75.8%; in the assay with UACC-257 melanoma, 99.6%.
